Test results taken from PubChem BioAssay AID694 (Emory University Molecular Libraries Screening Center, 2007).
In all, about 1,300 compounds went through this assay and about 25 (2%) were called active. The rule behind the calls is not given here. Only a selection was taken, and actives are over-represented in it overall.

Molecular target: Estrogen receptor (Homo sapiens) (UniProt P03372)
Assay: blockers of coactivator recruitment to ERα – biochemical, LOPAC library, TR-FRET, primary screen (AID 694);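 note: receptor was agonist-bound with estradiol present during the assay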
Details: TR-FRET ERalpha-coactivator peptide binding, stronger effect = higher value

Chain of Estrogen receptor (Homo sapiens) (P03372 whole entry, looked up): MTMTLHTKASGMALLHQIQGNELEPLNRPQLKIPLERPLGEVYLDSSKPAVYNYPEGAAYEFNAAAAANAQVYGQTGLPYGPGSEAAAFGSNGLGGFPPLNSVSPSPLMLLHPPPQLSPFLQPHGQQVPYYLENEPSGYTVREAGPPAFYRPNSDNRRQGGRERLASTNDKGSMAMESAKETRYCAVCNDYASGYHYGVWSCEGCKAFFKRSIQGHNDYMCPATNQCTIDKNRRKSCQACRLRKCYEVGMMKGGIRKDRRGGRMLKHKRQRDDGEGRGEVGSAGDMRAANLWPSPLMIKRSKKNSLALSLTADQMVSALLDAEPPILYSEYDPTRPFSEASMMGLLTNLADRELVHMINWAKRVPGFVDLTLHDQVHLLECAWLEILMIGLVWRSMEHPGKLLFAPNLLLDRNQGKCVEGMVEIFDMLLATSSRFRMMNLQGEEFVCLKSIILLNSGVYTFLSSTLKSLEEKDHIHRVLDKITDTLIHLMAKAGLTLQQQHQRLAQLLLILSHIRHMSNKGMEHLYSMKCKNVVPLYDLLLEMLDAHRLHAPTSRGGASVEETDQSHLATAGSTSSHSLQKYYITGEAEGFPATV

CC[C@@H](CO)NC(=O)[C@@H]1C=C2c3cccc4[nH]cc(c34)C[C@H]2N(C)C1
inhibition (at 45 µM): 6.08% (inactive)
inhibition (inhibition, at 15 µM): 0.61%

COC(=O)c1cc2c(cn1)[nH]c1ccccc12
inhibition (at 45 µM): -2.45% (inactive)
inhibition (inhibition, at 15 µM): 2.65%

c1ccc2c(N3CCNCC3)cccc2c1
inhibition (at 45 µM): -1.45% (inactive)
inhibition (inhibition, at 15 µM): 2.78%

NC(Cc1cc(O)c(O)cc1O)C(=O)O (stereo not given)
inhibition (at 45 µM): 100% [fluorescence artefact?] (active)
inhibition (inhibition, at 15 µM): 100%

O=[N+]([O-])c1ccc(O[C@@H]2O[C@H](CO)[C@@H](O)[C@H](O)[C@H]2F)c([N+](=O)[O-])c1
inhibition (at 45 µM): -0.11% (inactive)
inhibition (inhibition, at 15 µM): 6.88%

CO[C@H]1CC=C2CCN3CCC4=C(CC(=O)OC4)[C@]23C1
inhibition (at 45 µM): -3.26% (inactive)
inhibition (inhibition, at 15 µM): 3.57%

CCCN(CCC)C1CCc2ccc(O)cc2C1 (stereo not given)
inhibition (at 45 µM): -3.18% (inactive)
inhibition (inhibition, at 15 µM): 3.52%

N[C@@H](CCl)C(=O)O
inhibition (at 45 µM): -9.05% (inactive)
inhibition (inhibition, at 15 µM): -4.18%

CN(N=O)c1cc(O)ccc1O
inhibition (at 45 µM): 98.6% [fluorescence artefact?] (active)
inhibition (inhibition, at 15 µM): 95.4%

CN(N=O)c1ccc(O)c(O)c1
inhibition (at 45 µM): 99.9% [fluorescence artefact?] (active)
inhibition (inhibition, at 15 µM): 100%

Cc1o[nH]c(=O)c1CC(N)C(=O)O (stereo not given)
inhibition (at 45 µM): -4.5% (inactive)
inhibition (inhibition, at 15 µM): -1.59%

O=C(O)[C@@H]1CCN1
inhibition (at 45 µM): -15.6% (inactive)
inhibition (inhibition, at 15 µM): -3.72%

Clc1ccc(C(c2ccc(Cl)cc2)n2cc[n+](CC(OCc3ccc(Cl)cc3Cl)c3ccc(Cl)cc3Cl)c2)cc1 (stereo not given)
inhibition (at 45 µM): 59.5% [fluorescence artefact?] (active)
inhibition (inhibition, at 15 µM): 52.6%

C=CCN1CCC2(C)c3cc(O)ccc3CC1C2C (stereo not given)
inhibition (at 45 µM): -11.9% (inactive)
inhibition (inhibition, at 15 µM): -3.04%

CCCN(CCC)CCc1ccc(O)c(O)c1
inhibition (at 45 µM): -9.9% (inactive)
inhibition (inhibition, at 15 µM): 5.4%

CN1C[C@@H](CS(=O)(=O)N(C)C)C[C@@H]2c3cccc4c3c(cn4C)C[C@H]21
inhibition (at 45 µM): -2.14% (inactive)
inhibition (inhibition, at 15 µM): -2.21%

C[C@@H]1O[C@H](C[N+](C)(C)C)CS1
inhibition (at 45 µM): -6.11% (inactive)
inhibition (inhibition, at 15 µM): 5.81%

CCCN(CCC)[C@@H]1CCc2ccc(O)cc2C1
inhibition (at 45 µM): -8.07% (inactive)
inhibition (inhibition, at 15 µM): 3.7%

N[C@@H](Cn1cc(I)c(=O)[nH]c1=O)C(=O)O
inhibition (at 45 µM): 0.52% (inactive)
inhibition (inhibition, at 15 µM): 3.65%

Fc1ccc(C(OCCN2CCN(CCCc3ccccc3)CC2)c2ccc(F)cc2)cc1
inhibition (at 45 µM): -7.86% (inactive)
inhibition (inhibition, at 15 µM): -2.51%
